In PubChem BioAssay (NCATS):
Where “and” joins values, the source holds several entries; their conditions need not be identical. Equal entries are not always repeated. Records with an inconclusive call do not appear. Calls of active or inactive are those of the source. Calls follow the shape of the dose curve; as a rule, active = well fitted curve in the direction sought with a large enough effect; inconclusive = small, poorly fitted or top-dose-only effect, or another doubt; inactive = no such curve, though single readings can be large; an effect the other way counts as inactive or inconclusive.

Tests used:
CRL-7250 = normal cell line; test: Cytotoxic Profiling of Annotated Libraries Using Quantitative High-Throughput Screening (AID 1296008); conditions: Five cell lines viability, CellTiter-Glo ATP luminescence, 48-72 h; max response: stronger effect = lower value; also: nearly all actives have a fitted effect of over 60% in size; also: potency is read from the fitted curve at half-maximal effect; as to max response: % is scaled to controls: 0 for no effect and ±100 for the full control effect
Procedure, shortened: (§1)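 Cytotoxicity was measured as CellTiter-Glo ATP luminescence, read after 10 min at room temperature. Compound treatment of the cells lasted 48 or 72 hr at 37 degrees Celsius in a qHTS format.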

HaCat [1] = test: as above; conditions: Five cell lines viability, CellTiter-Glo ATP luminescence, 48-72 h; max response: stronger effect = lower value
Procedure, shortened: as §1

NIH3T3 = test: as above; conditions: Five cell lines viability, CellTiter-Glo ATP luminescence, 48-72 h; max response: stronger effect = lower value
Procedure, shortened: as §1

HACAT [2] = test: qHTS assay to identify novel small-molecules to repurpose for Merkel cell carcinoma treatment (AID 1296009); conditions: MCC and control cell lines, CellTiter-Glo viability, 72 h; at 44.8 µM (top of the series) unless noted; also: nearly all actives have a fitted effect of over 60% in size; also: potency is read from the fitted curve at half-maximal effect
Procedure, shortened: (§2)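 72 hr, 37 degree celsius; NPC 8-pt / MIPE 11-pt dose response; compound pinned in DMSO; CellTiter-Glo, 10 min RT, luminescence; normalized to no-cell and DMSO controls.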

MCC-13 = test: as above; conditions: MCC and control cell lines, CellTiter-Glo viability, 72 h; series mostly up to 46 µM
Procedure, shortened: as §2

MCC-26 = test: as above; conditions: MCC and control cell lines, CellTiter-Glo viability, 72 h; series mostly up to 46 µM
Procedure, shortened: as §2

MKL-1 = test: as above; conditions: MCC and control cell lines, CellTiter-Glo viability, 72 h; series mostly up to 46 µM
Procedure, shortened: as §2

KB-3-1 = test: Cytotoxic Profiling of Annotated Libraries Using Quantitative High-Throughput Screening (AID 1296008); conditions: Five cell lines viability, CellTiter-Glo ATP luminescence, 48-72 h; max response: stronger effect = lower value; also: nearly all actives have a fitted effect of over 60% in size; also: potency is read from the fitted curve at half-maximal effect; as to max response: % is scaled to controls: 0 for no effect and ±100 for the full control effect
Procedure, shortened: as §1

MKL-2 = test: qHTS assay to identify novel small-molecules to repurpose for Merkel cell carcinoma treatment (AID 1296009); conditions: MCC and control cell lines, CellTiter-Glo viability, 72 h; series mostly up to 46 µM; also: nearly all actives have a fitted effect of over 60% in size; also: potency is read from the fitted curve at half-maximal effect
Procedure, shortened: as §2

UISO = test: as above; conditions: MCC and control cell lines, CellTiter-Glo viability, 72 h; series mostly up to 46 µM
Procedure, shortened: as §2

WaGa = test: as above; conditions: MCC and control cell lines, CellTiter-Glo viability, 72 h; series mostly up to 46 µM
Procedure, shortened: as §2

C33A = test: Primary qHTS to identify gynecologic anti-cancer compounds using libraries of approved drugs and bioactive compounds (AID 1345084); conditions: Gynecologic cancer cell panel viability, ATPlite luminescence, 48 h; series mostly up to 57.5 µM; also: % is scaled to controls: 0 for no effect and ±100 for the full control effect; nearly all actives have a fitted effect of over 55% in size
Procedure, shortened: (§3)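 Cytotoxicity screen measuring ATP content by luciferase luminescence. Each compound is applied at five concentrations for 48 h at 37 C with 5% CO2.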

CAOV3 = test: as above; conditions: Gynecologic cancer cell panel viability, ATPlite luminescence, 48 h; series mostly up to 57.5 µM
Procedure, shortened: as §3

CASKI = test: as above; conditions: Gynecologic cancer cell panel viability, ATPlite luminescence, 48 h; series mostly up to 57.5 µM
Procedure, shortened: as §3

TAB113 = test: qHTS profiling for inhibitors of Plasmodium falciparum proliferation (AID 504749); conditions: P. falciparum in erythrocytes, SYBR Green DNA, 72 h; series mostly up to 28.7 µM
Procedure, shortened: (§4)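 Infected RBCs, 0.3% parasitemia/2.5% Hct final; cpd 72 h, 37 C, 5% CO2; lysis buffer with saponin/triton/SYBR Green I, o/n RT dark; FI 485/535; norm. to artemisinin (0.29 uM) and DMSO.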

TAB165 = test: as above; conditions: P. falciparum in erythrocytes, SYBR Green DNA, 72 h; series mostly up to 28.7 µM
Procedure, shortened: as §4

HEK293 = test: Cytotoxic Profiling of Annotated Libraries Using Quantitative High-Throughput Screening (AID 1296008); conditions: Five cell lines viability, CellTiter-Glo ATP luminescence, 48-72 h; max response: stronger effect = lower value; also: nearly all actives have a fitted effect of over 60% in size; also: potency is read from the fitted curve at half-maximal effect; as to max response: % is scaled to controls: 0 for no effect and ±100 for the full control effect
Procedure, shortened: as §1

CCC(=C(CC)c1ccc(O)cc1)c1ccc(O)cc1
inactive: max response (CRL-7250) 2.3% | outcome (HaCat [1]) | max response (NIH3T3) -12.1% | outcome (HACAT [2]) | Potency (MCC-13) | Potency (MCC-26) | Potency (MKL-1)

COc1ccc2c(c1)CC[C@H]1[C@@H]2CC[C@]2(C)[C@@H](NCCCCCCN3C(=O)C=CC3=O)CC[C@H]12
inactive: max response (CRL-7250) -3.42% | max response (HaCat [1]) 1.55% | max response (KB-3-1) -4.66% | max response (NIH3T3) -1.24% | Potency (MCC-13) | Potency (MCC-26) | Potency (MKL-1) | Potency (MKL-2) | Potency (UISO) | Potency (WaGa)

COc1ccc(C=CC(=O)Nc2ccccc2C(=O)O)cc1OC
inactive: max response (CRL-7250) -5.04% | max response (HaCat [1]) -7.89% | max response (KB-3-1) 7.16% | max response (NIH3T3) 0.371% | Potency (MCC-13) | Potency (MCC-26) | Potency (MKL-1) | Potency (MKL-2) | Potency (UISO) | Potency (WaGa)

c1ccc(-c2oc3ncnc(NC[C@@H]4CCCO4)c3c2-c2ccccc2)cc1
active: Potency (NIH3T3) 14.6 µM
inactive: max response (CRL-7250) -6.45% | max response (HaCat [1]) -3.81% | Potency (MCC-13) | Potency (MCC-26) | Potency (MKL-1) | Potency (MKL-2) | Potency (UISO) | Potency (WaGa) | Potency (C33A) | Potency (CAOV3) | Potency (CASKI)

COc1c(C)cnc(Cn2cnc3c(Cl)nc(N)nc32)c1C
active: Potency (CRL-7250) 0.935 µM | Potency (HaCat [1]) 0.296 µM | Potency (NIH3T3) 0.526 µM | Potency (UISO) 0.743 µM | Potency (WaGa) 0.209 µM
inactive: Potency (MKL-2)

COc1cc2c(cc1OC)CC(=O)N(CCCN(C)C[C@H]1Cc3cc(OC)c(OC)cc31)CC2
inactive: Potency (TAB113) | Potency (TAB165) | max response (CRL-7250) 4.25% | max response (HaCat [1]) -15.9% | max response (KB-3-1) 6.36% | max response (NIH3T3) -18.8% | Potency (MCC-13) | Potency (MCC-26) | Potency (MKL-1) | Potency (MKL-2) | Potency (UISO) | Potency (WaGa)

CC(C)c1onc(-c2c(Cl)cccc2Cl)c1COc1ccc(C=Cc2cccc(C(=O)O)c2)c(Cl)c1
inactive: max response (CRL-7250) -1.7% | max response (HaCat [1]) -7.35% | max response (KB-3-1) 6.78% | max response (NIH3T3) 4.7% | Potency (MCC-13) | Potency (MCC-26) | Potency (MKL-1) | Potency (MKL-2) | Potency (UISO) | Potency (WaGa)

Cn1c(=O)c(Oc2ccc(F)cc2F)cc2cnc(NC3CCOCC3)nc21
inactive: max response (CRL-7250) -20.5% | max response (KB-3-1) -6.47% | max response (NIH3T3) -13.2% | Potency (MCC-13) | Potency (MCC-26) | Potency (MKL-1) | Potency (MKL-2) | Potency (UISO) | Potency (WaGa)

COc1cc2c(cc1OC)[C@@H]1Cc3ccc(OC)c(OC)c3CN1CC2
inactive: max response (CRL-7250) -7.12% | max response (HaCat [1]) -3.71% | max response (KB-3-1) -25.3% | max response (NIH3T3) -3.25% | Potency (MCC-13) | Potency (MCC-26) | Potency (MKL-1) | Potency (UISO)
active: Potency (MKL-2) 18.7 µM

Cc1csc(-c2nnc(Nc3ccc(Oc4ncccc4-c4ccnc(N)n4)cc3)c3ccccc23)c1
active: Potency (HaCat [1]) 0.148 µM | Potency (WaGa) 0.0118 µM
inactive: max response (CRL-7250) -3.89% and -3.06% | Potency (MCC-26) | Potency (UISO) | Potency (C33A) | Potency (CASKI)

Cc1c(-c2cccc3c(CCCOc4cccc5ccccc45)c(C(=O)O)n(Cc4cccnc4)c23)c(COc2ccc(N3CCN([S+](=O)([O-])N(C)C)CC3)cc2)nn1C
inactive: max response (CRL-7250) -2.89% | max response (HaCat [1]) -5.9% | max response (NIH3T3) -4.88% | Potency (MCC-13) | Potency (MCC-26) | Potency (MKL-1) | Potency (MKL-2) | Potency (UISO) | Potency (WaGa)

CCCCC(C)(C)[C@H](O)C=C[C@H]1[C@H](O)CC(=O)[C@H]1CC=CCCCC(=O)O
inactive: max response (CRL-7250) -10.4% | outcome (HaCat [1]) | outcome (KB-3-1) | outcome (HACAT [2]) | Potency (MCC-13) | Potency (MCC-26)

O=S(=O)(NCCNCC=Cc1ccc(Br)cc1)c1cccc2cnccc12
inactive: max response (HaCat [1]) -0.249% | max response (NIH3T3) -13.9% | Potency (MCC-26)
active: Potency (HEK293) 7.43 µM | Potency (MKL-1) 20.9 µM | Potency (MKL-2) 5.26 µM | Potency (WaGa) 14.8 µM

C[C@@H](O[C@H]1OCCN(Cc2n[nH]c(=O)[nH]2)[C@@H]1c1ccc(F)cc1)c1cc(C(F)(F)F)cc(C(F)(F)F)c1
inactive: max response (HaCat [1]) -38.5% | max response (NIH3T3) -21.1% | Potency (MCC-13) | Potency (MCC-26) | Potency (MKL-1) | Potency (MKL-2) | Potency (WaGa)
active: Potency (HEK293) 20.9 µM | Potency (KB-3-1) 26.4 µM

NC(=O)c1noc([C@H](CCCC2CCCCC2)CC(=O)NO)n1
active: Potency (HEK293) 11.8 µM | Potency (NIH3T3) 18.7 µM and 16.4 µM | Potency (MKL-1) 16.6 µM | Potency (UISO) 14.8 µM
inactive: max response (KB-3-1) -19.6% and 9.75% | Potency (MCC-26) | Potency (C33A) | Potency (CASKI)

Cc1nn(Cc2ccccc2Cl)c(C)c1CN(C)CC(O)COc1ccc(Cl)cc1 (stereo not drawn)
inactive: Potency (MCC-13) | Potency (MCC-26) | Potency (MKL-1) | Potency (WaGa)
active: Potency (HEK293) 18.7 µM

NS(=O)(=O)c1ccc(Nc2nc(OCC3CCCCC3)c3[nH]cnc3n2)cc1
active: Potency (HEK293) 18.4 µM | Potency (KB-3-1) 14.8 µM | Potency (UISO) 2.35 µM
inactive: max response (HaCat [1]) -17.9% | Potency (MCC-13) | Potency (MCC-26) | Potency (MKL-2) | Potency (C33A) | Potency (CASKI)

Cc1ccc2c(c1)C(=O)[C@]1(O)CCN(c3ccccc3)C1=N2
inactive: max response (HEK293) -19.6% | Potency (MCC-13) | Potency (MCC-26) | Potency (MKL-2) | Potency (UISO) | Potency (C33A) | Potency (CAOV3) | Potency (CASKI)
